Results with a measured potency or affinity are listed apart. Active and inactive are the calls of the source. The rule behind the calls is not given here.
conditions: HEK293 cytotoxicity, plate reader; series mostly up to 26 µM

Row | Structure (SMILES) | outcome
1 | O=S(=O)(c1ccc(OCCn2cnc3ccccc32)cc1)N1CCOCC1 | inactive
2 | Cc1ccc(C(C)C)c(OCCn2c(=S)[nH]c3ccccc32)c1 | inactive
3 | OCc1nc2ccccc2n1CCOc1ccccc1 | inactive
4 | Cc1cccc(OCCn2c(=S)[nH]c3ccccc32)c1 | inactive
5 | Fc1cccc2c1[nH]c(=S)n2CCOc1ccccc1 | inactive
6 | COc1cccc(OCCn2cnc3ccccc32)c1 | inactive
7 | FC(F)(F)c1cccc(OCCn2cnc3ccccc32)c1 | inactive
8 | CS(=O)(=O)c1ccc(OCCn2cnc3ccccc32)cc1 | inactive
9 | Cc1ccccc1OCCn1cnc2ccccc21 | inactive
10 | COc1ccc(OCCn2cnc3ccccc32)cc1 | inactive
11 | CC(C)Oc1ccc(OCCn2c(=S)[nH]c3ccccc32)cc1 | inactive
12 | CCCCc1nc2ccccc2n1CCOc1ccccc1 | inactive
13 | CCCc1nc2ccccc2n1CCOc1ccccc1 | inactive
14 | CCSc1nc2ccccc2n1CCOc1ccccc1 | inactive
15 | Cc1ccc2c(c1)[nH]c(=S)n2CCOc1ccccc1 | inactive
16 | Clc1ccccc1OCCn1cnc2ccccc21 | inactive

Row | Structure (SMILES) | outcome
17 | Clc1ccc(OCCn2cnc3ccccc32)cc1 | inactive
18 | Cc1cccc(OCCn2cnc3ccccc32)c1 | inactive
19 | S=c1[nH]c2cccc(Cl)c2n1CCOc1ccccc1 | inactive
20 | CCc1nc2ccccc2n1CCOc1ccccc1 | inactive
21 | COc1ccccc1OCCn1c(=S)[nH]c2ccccc21 | inactive
22 | Fc1ccc(OCCn2c(=S)[nH]c3ccccc32)cc1 | inactive
23 | Cc1ccc(OCCn2cnc3cc(C)c(C)cc32)cc1 | inactive
24 | CSc1nc2ccccc2n1CCOc1cc(C)ccc1C(C)C | inactive
25 | Cc1cccc(OCCn2c(=S)[nH]c3c(F)cccc32)c1 | inactive
26 | CSc1nc2ccccc2n1CCOc1ccc(C)cc1 | inactive
27 | Clc1ccc(OCCn2cnc3ccccc32)c(Cl)c1 | inactive
28 | Cc1ccc(OCCn2cnc3ccccc32)c(C)c1 | inactive
29 | Cc1cc2ncn(CCOc3ccccc3)c2cc1C | inactive
30 | Fc1ccc2c(c1)[nH]c(=S)n2CCOc1ccccc1 | inactive
31 | CC(C)Oc1ccc(OCCn2cnc3ccccc32)cc1 | inactive
